Reference: PubChem BioAssay (NCATS)
Several values for one entry are separate records, joined by “and”; a condition that tells them apart may be missing. Equal values may be shown once. Records with an inconclusive call do not appear. Entries that show only a call come without a potency. Activity calls are given as the source filed them. Unless noted, calls come from the whole dose curve; as a rule, active = well fitted curve in the direction sought with a large enough effect; inconclusive = small, poorly fitted or top-dose-only effect, or another doubt; inactive = no such curve, though single readings can be large; an effect the other way counts as inactive or inconclusive.

How the values were obtained:
[1] = Cell Viability - LYMP2-003 (AID 965); settings: LYMP2-003 lymphoblastoid cell viability; series mostly up to 92.2 µM;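 note: cells exposed to compounds for 24 h before reading; nearly all actives have a fitted effect of over 50% in size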
Method in brief: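 Acute cytotoxicity is scored as a concentration-dependent drop in intracellular ATP, measured by luciferase luminescence in human lymphoblastoid cells treated for 24 hours at 37 C. AC50 values derive from Hill-equation modelling.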

[2] = qHTS assay for small molecule antagonists of peroxisome proliferator-activated receptor delta signaling (AID 588535; active = well fitted inhibition curve with a large enough effect in the signal ratio, with a control signal flat, not every such curve was filed as active; the % refers to the signal ratio;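 for max response: cells co-treated with a PPAR-delta agonist as stimulator during compound exposure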); settings: HEK293T PPARd-UAS-bla, beta-lactamase FRET ratio, 18 h; 460 nm channel
Method in brief: (§1)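 Cell-based beta-lactamase assay in antagonist mode: 4000 HEK293T PPAR-delta-UAS-bla cells per well, 5 hr preincubation then 18 hr compound incubation at 37 C. IC50 obtained by Hill equation fitting.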

[3] = biological target: Peroxisome proliferator-activated receptor delta (Homo sapiens) (UniProt Q03181); assay: as above; settings: HEK293T PPARd-UAS-bla, beta-lactamase FRET ratio, 18 h; series mostly up to 76.7 µM
Sequence of Peroxisome proliferator-activated receptor delta (Homo sapiens) (Q03181 whole entry, looked up): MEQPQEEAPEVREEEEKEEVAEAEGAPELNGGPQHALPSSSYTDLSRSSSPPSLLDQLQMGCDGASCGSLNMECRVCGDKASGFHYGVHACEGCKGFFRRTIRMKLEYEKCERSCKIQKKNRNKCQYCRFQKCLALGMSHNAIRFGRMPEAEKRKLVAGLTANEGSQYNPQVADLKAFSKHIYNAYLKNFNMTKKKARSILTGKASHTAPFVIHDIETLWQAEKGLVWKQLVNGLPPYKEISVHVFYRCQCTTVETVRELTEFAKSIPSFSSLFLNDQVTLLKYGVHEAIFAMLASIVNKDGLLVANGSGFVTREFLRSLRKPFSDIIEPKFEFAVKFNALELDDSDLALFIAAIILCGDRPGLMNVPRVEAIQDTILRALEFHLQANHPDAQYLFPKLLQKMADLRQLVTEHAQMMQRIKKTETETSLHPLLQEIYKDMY
Method in brief: as §1

[4] = qHTS assay for small molecule activators of the nuclear factor-kappa B (NF-kB) signaling pathway (AID 651749; active = well fitted activation curve with a large enough effect in the signal ratio; the % refers to the signal ratio); settings: NF-kB-bla ME-180 cells, beta-lactamase FRET ratio, 16 h; stronger effect = higher value
Method in brief: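 Stably transfected ME-180 line; NF-kB response element upstream of beta-lactamase. Treatment: compound or DMSO, 16 hr. Detection: fluorescent FRET substrate.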

[5] = qHTS assay for small molecule activators of the human pregnane X receptor (PXR) signaling pathway (AID 720659; call rule not given here); settings: DPX-2 HepG2 CYP3A4-luciferase, 24 h; series mostly up to 92.3 µM
[6] = biological target: Nuclear receptor ROR-gamma (Homo sapiens) (UniProt P51449); assay: qHTS assay for small molecule antagonists of the retinoid-related orphan receptor gamma (ROR-gamma) signaling pathway (AID 651802); settings: ROR-gamma antagonist cell reporter assay; series mostly up to 92.2 µM; note: nearly all actives have a fitted effect of over 60% in size
Sequence of Nuclear receptor ROR-gamma (Homo sapiens) (P51449 whole entry, looked up): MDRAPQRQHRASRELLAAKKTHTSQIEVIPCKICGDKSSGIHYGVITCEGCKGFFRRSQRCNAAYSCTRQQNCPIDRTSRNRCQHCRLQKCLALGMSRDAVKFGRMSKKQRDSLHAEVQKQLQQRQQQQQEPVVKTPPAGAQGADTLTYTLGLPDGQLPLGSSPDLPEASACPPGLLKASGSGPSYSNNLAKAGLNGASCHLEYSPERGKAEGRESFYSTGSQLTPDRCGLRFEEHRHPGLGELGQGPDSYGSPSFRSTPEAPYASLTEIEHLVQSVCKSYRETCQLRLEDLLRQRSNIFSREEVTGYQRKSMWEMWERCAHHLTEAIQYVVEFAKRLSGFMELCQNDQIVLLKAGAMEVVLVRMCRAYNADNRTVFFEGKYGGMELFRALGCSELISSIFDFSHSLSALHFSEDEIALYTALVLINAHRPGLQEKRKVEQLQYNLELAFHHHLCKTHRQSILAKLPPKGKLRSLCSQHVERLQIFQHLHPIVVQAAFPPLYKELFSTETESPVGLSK
Method in brief: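 CHO cells carrying TET-inducible ROR-gamma and an ROR response element–luciferase reporter were exposed to compound, then induced with doxycycline. After 16hr at 37C, luminescence was read; lower signal indicates antagonism.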

[7] = qHTS assay for small molecule agonists of the antioxidant response element (ARE) signaling pathway (AID 651741; active = well fitted activation curve with a large enough effect in the signal ratio; the % refers to the signal ratio; note: potency is the fitted concentration of half-maximal effect); settings: HepG2 ARE-bla reporter, beta-lactamase FRET ratio, 16 h; series mostly up to 96 µM
Method in brief: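 Seeding 2,000 ARE-bla HepG2 cells per well preceded a 5 h incubation at 37 C/5% CO2 and a 16 h compound exposure at 37 C. Beta-lactamase reporter activity was then quantified by fluorescence after 2 h with LiveBLAzer B/G FRET substrate.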

[8] = biological target: ATP-dependent 6-phosphofructokinase (Trypanosoma brucei brucei) (UniProt O15648); assay: qHTS Assay to Find Inhibitors of T. brucei phosphofructokinase: hit validation (AID 492961);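 note: luminescence reports ADP formed as PFK phosphorylates fructose-6-phosphate with ATP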; settings: T. brucei PFK, ADP-Glo luminescence; series mostly up to 24.3 µM
Sequence of ATP-dependent 6-phosphofructokinase (Trypanosoma brucei brucei) (O15648 whole entry, looked up): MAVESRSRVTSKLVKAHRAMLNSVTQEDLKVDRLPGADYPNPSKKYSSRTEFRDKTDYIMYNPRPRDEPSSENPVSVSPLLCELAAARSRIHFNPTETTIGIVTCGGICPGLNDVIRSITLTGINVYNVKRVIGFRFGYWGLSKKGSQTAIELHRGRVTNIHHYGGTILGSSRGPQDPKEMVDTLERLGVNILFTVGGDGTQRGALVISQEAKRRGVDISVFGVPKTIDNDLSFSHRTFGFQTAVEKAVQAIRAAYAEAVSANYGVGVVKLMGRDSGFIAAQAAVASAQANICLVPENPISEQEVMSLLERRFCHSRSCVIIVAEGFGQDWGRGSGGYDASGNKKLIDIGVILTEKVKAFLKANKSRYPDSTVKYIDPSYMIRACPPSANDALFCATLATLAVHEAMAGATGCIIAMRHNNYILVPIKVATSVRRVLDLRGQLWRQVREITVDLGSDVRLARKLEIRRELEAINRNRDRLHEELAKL
Method in brief: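 ADP-Glo luminescence read-out of ADP formed by 1.25 nM PFK from 0.1 mM ATP and 0.5 mM F6P (TEA pH 8.0, 45 min, RT). Compounds titrated; activity normalized to no-enzyme and full-enzyme controls.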

AS120 = assay: qHTS profiling for inhibitors of Plasmodium falciparum proliferation (AID 504749); note: nearly all actives have a fitted effect of over 60% in size; settings: P. falciparum in erythrocytes, SYBR Green DNA, 72 h; series mostly up to 28.7 µM
Method in brief: (§2)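 Three-day growth assay of blood-stage parasites in erythrocytes (0.3% parasitemia, 2.5% hematocrit) at 37 C, 5% CO2, quantified by SYBR Green DNA staining after overnight detergent lysis.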

ATS189 = assay: as above; settings: P. falciparum in erythrocytes, SYBR Green DNA, 72 h; series mostly up to 12.8 µM
Method in brief: as §2

CP191 = assay: as above; settings: P. falciparum in erythrocytes, SYBR Green DNA, 72 h; series mostly up to 12.8 µM
Method in brief: as §2

CP192 = assay: as above; settings: P. falciparum in erythrocytes, SYBR Green DNA, 72 h; series mostly up to 28.7 µM
Method in brief: as §2

CP194 = assay: as above; settings: P. falciparum in erythrocytes, SYBR Green DNA, 72 h; series mostly up to 12.8 µM
Method in brief: as §2

CP203 = assay: as above; settings: P. falciparum in erythrocytes, SYBR Green DNA, 72 h; series mostly up to 12.8 µM
Method in brief: as §2

CP247 = assay: as above; settings: P. falciparum in erythrocytes, SYBR Green DNA, 72 h; series mostly up to 12.8 µM
Method in brief: as §2

CP291 = assay: as above; settings: P. falciparum in erythrocytes, SYBR Green DNA, 72 h; series mostly up to 12.8 µM
Method in brief: as §2

DFO2036 = assay: as above; settings: P. falciparum in erythrocytes, SYBR Green DNA, 72 h; series mostly up to 12.8 µM
Method in brief: as §2

P94_40 = assay: as above; settings: P. falciparum in erythrocytes, SYBR Green DNA, 72 h; series mostly up to 12.8 µM
Method in brief: as §2

PC49 = assay: as above; settings: P. falciparum in erythrocytes, SYBR Green DNA, 72 h; series mostly up to 12.8 µM
Method in brief: as §2

TAB113 = assay: as above; settings: P. falciparum in erythrocytes, SYBR Green DNA, 72 h; series mostly up to 12.8 µM
Method in brief: as §2

In the case of `C=C(C)[C@H]1CC=C(C)C(=O)C1`, the outcome [1] is reported as “inactive”, the max response [2] is reported as 35.6% and 28.4% and the outcome [3] is reported as “inactive”. For the same compound, the activation [4] was -0.312% (inactive) and 0.229% (inactive) and the outcome [5] was “inactive”.
For `COS(C)(=O)=O`, the outcome [1] was “inactive”, the max response [2] was -15.8% and the outcome [3] was “inactive”. The activation [4] was 0.279% (inactive), the outcome [6] was “inactive” and the outcome [5] was “inactive”.
With `C=CC(C)(O)CCC=C(C)C` (stereo not drawn) the Potency [7] was “inactive”.
For `CC1=CC(=O)CC(C)(C)C1(O)/C=C/C(C)=C\C(=O)O` (stereo not drawn), the outcome [1] was “inactive”, the max response [2] was 3.87% and the outcome [3] was “inactive”. The Potency [7] was 37.6 µM (active), the activation [4] was 1.73% (inactive) and the outcome [6] was “inactive”. The outcome [5] was “inactive”.
With `CN1CCCC[C@@H]1CCN1c2ccccc2Sc2ccc(S(C)=O)cc21` (stereo partly drawn) the outcome [8] was “inactive”, the Potency (AS120) was “inactive” and the Potency (ATS189) was “inactive”. The Potency (CP191) was “inactive”, the Potency (CP192) was “inactive” and the Potency (CP194) was “inactive”. For the same compound, the Potency (CP203) was “inactive”, the Potency (CP247) was “inactive” and the Potency (CP291) was “inactive”. The Potency (DFO2036) was “inactive”, the Potency (P94_40) was “inactive” and the Potency (PC49) was “inactive”. The Potency (TAB113) was “inactive”.
With `Cc1occc(=O)c1O` the outcome [1] was “inactive”, the Potency [7] was “inactive” and the activation [4] was -0.401% (inactive). For the same compound, the outcome [6] was “inactive” and the outcome [5] was “inactive”.
With `CN1[C@@H]2CC[C@H]1CC(OC(=O)[C@@H](O)c1ccccc1)C2` (stereo partly drawn) the outcome [8] was “inactive”, the Potency (AS120) was “inactive” and the Potency (ATS189) was “inactive”. The Potency (CP191) was “inactive”, the Potency (CP192) was “inactive” and the Potency (CP194) was “inactive”. For the same compound, the Potency (CP203) was “inactive”, the Potency (CP247) was “inactive” and the Potency (CP291) was “inactive”. The Potency (DFO2036) was “inactive”, the Potency (P94_40) was “inactive” and the Potency (PC49) was “inactive”. The Potency (TAB113) was “inactive”.
With `CC[C@@]12CCCN3CCc4c(n(c5ccccc45)C(=O)C1)[C@H]32` the outcome [8] was “inactive”, the Potency (AS120) was “inactive” and the Potency (ATS189) was “inactive”. The Potency (CP191) was “inactive”, the Potency (CP192) was “inactive” and the Potency (CP194) was “inactive”. For the same compound, the Potency (CP203) was “inactive”, the Potency (CP247) was “inactive” and the Potency (CP291) was “inactive”. For the same compound, the Potency (DFO2036) was “inactive”, the Potency (P94_40) was “inactive” and the Potency (PC49) was “inactive”. For the same compound, the Potency (TAB113) was “inactive”.
